# Source: ChEMBL document CHEMBL3988442, “University of Dundee, Small-Polar-MMV Screening Library” (2021)
# The whole screen tested about 53,000 compounds, of which about 900 (1.7%) showed an effect of 50% or more. What follows is part of a selection rich in strong results, with near analogues and random picks from the rest.
# System: Mycobacterium tuberculosis
# Experiment: Cornell - Phenotypic assay to identify agents that inhibit growth of Mycobacterium tuberculosis
# Assay type: functional
# Parameters: scale not given: direction of the effect not stated beside the values
# Conditions: 10 mM as filed; unlikely as a test dose
row,Compound,Percent Effect [%]
1,Cn1cc(CN2CCC(c3ncc(Cl)cc3S(C)(=O)=O)CC2)cn1,39.28
2,COc1ccc(CN(C)[C@@H]2CN(C(=O)c3cccnc3)C[C@H]2O)cc1,29.94
3,CNc1cc(C)nc(-c2cc(NC3CCNCC3)nc3[nH]ccc23)n1,12.28
4,CCCN1CCC(Cc2noc(-c3cccnc3OC)n2)CC1,20.11
5,CC1(Cc2ccc(F)cc2)Cc2cc(C(=O)NCCO)ccc2O1 (stereo not drawn),0.603
6,Cc1nc(NCCO)cc(C(C)Cn2nc(C)c(C)c2C)n1 (stereo not drawn),-14.61
7,Cc1ccc2cc(C(=O)N3CCCN(C)CC3)ccc2n1,-5.453
8,Cc1ccccc1N1CCN(c2cc(N(C)C)ncn2)C(C)C1 (stereo not drawn),75.02
9,CCNC(=O)C1(CC2CC(c3ccccc3OC)=NO2)CCOCC1 (stereo not drawn),-45.09
10,Cc1ccc(CN2CC[C@H]3C[C@@H](c4nc(C5CC5)cs4)O[C@@H]3C2)o1,40.45
11,C/N=C1\c2cc3cc(OC)ccc3n2CCN1C.Cl,-3.392
12,Cc1cnn(C2CCCN(C(=O)c3cc(C)sc3C)C2)c1 (stereo not drawn),1.503
13,Cc1cc(C2CCCN(C(=O)COc3ccc(F)cc3)C2)n[nH]1 (stereo not drawn),21.79
14,CNC(C)Cc1ccccc1Sc1ccc(O)cc1.Cl (stereo not drawn),105.4
15,CC(C)CC(=O)N1CC(=O)N(Cc2ccco2)CC(O)C1 (stereo not drawn),-16.35
16,Cn1ncc(NC(=O)c2noc3c2CCCC3)c1C(=O)N1CCCCC1,1.181
17,Cc1cccc(NC(C)C(=O)Nc2nccs2)c1 (stereo not drawn),6.251
18,COCCOc1ncccc1CNCc1c(C)nn(C)c1N(C)C,87.98
19,CCC(C)CNc1ccc2oc(COC)nc2c1 (stereo not drawn),35.01
20,CC(=O)N1CCC(CCc2ccnc(NC(=O)c3ccccn3)c2)CC1,-18.95
21,NC(=O)CN1CCC2(CC1)C[C@@H](O)[C@H](c1ccccc1)NC2=O,-49.18
22,N[C@H]1CC[C@@H](n2cc(C(=O)NC3COc4ccccc43)nn2)CC1 (stereo partly drawn),8.791
23,COC(=O)c1cnc(C(=O)N(c2ccc(OC)c(F)c2)C(C)C)cn1,77.94
24,O=C(NCCN1CCNC1=O)c1cc(-c2ccc(O)cc2)n[nH]1,15.58

row,Compound,Percent Effect [%]
1,CCn1ncnc1C1CC(=O)NCc2nc(N3CCOCC3)sc21 (stereo not drawn),3.2
2,Cn1cc(CN2CCc3nc4sccc4c(=O)n3CC2)cn1,-10.08
3,CN1CCN(c2nsc(-c3cccnc3)c2C#N)CC1,-23.91
4,CCc1cc(NC(=O)C(c2cccc(F)c2)N2CCOCC2)[nH]n1 (stereo not drawn),-14.2
5,O=C(C1CC1)N1CCC2(CC1)OCCO2,-14.17
6,Cl.O=C(NCCn1nc(C2CCNC2)c2cccnc21)C1CC1 (stereo not drawn),-8.257
7,Cn1ncc2c1NC(=O)CC2c1c(F)cccc1Cl (stereo not drawn),13.6
8,Cc1ncccc1CNCC1CCN(CC(C)O)CC1 (stereo not drawn),-13.7
9,CCCNC(=O)c1cncc(CC2CCCN(C)C2)c1 (stereo not drawn),-32.48
10,Cc1nccc(-c2cccc(NCC(=O)N3CCNC(=O)C3)c2)n1,4.567
11,Cc1ccc(-c2nnc(CN3CCn4c(nnc4C4CC4)C3)o2)cc1,2.899
12,CCC(=O)Nc1ccc2c(c1)C1(CCOCC1)CN2CCF.O=C(O)C(F)(F)F,2.387
13,CC(c1ccc(F)cc1F)N1CCN(CCC(=O)NC(N)=O)CC1 (stereo not drawn),-2.983
14,O=C(O)c1cc(/C=C/c2ccccc2)ncn1,65.58
15,CC1(c2ccccc2)CCCN(Cc2cncn2C2CCCC2)C1 (stereo not drawn),105.1
16,CO[C@@H]1CC[C@@H](NS(=O)(=O)c2cn(C)nc2C)[C@H]1O,50.32
17,CCN(C)c1ncnc2c1CCN(S(=O)(=O)c1ccccc1)CC2.O=C(O)C(F)(F)F,2.965
18,O=C(NC1CCCc2c1[nH]c1ccc(F)cc21)c1n[nH]c2c1CCC2 (stereo not drawn),5.755
19,O=C(O)C(F)(F)F.c1ccc(N2CCCC3(COCCN(c4nccs4)C3)C2)nc1 (stereo not drawn),51.66
20,Cc1cc(C)n(C2CCCN(C(=O)c3ccc(N(C)C)nc3)C2)n1 (stereo not drawn),-19.67
21,Cn1cc(CN2CCc3nc4ccccc4c(=O)n3CC2)cn1,52.34
22,COc1ccc(NC(=O)Cn2nc(C)c(C)cc2=O)cc1Cl,14.09
23,Cc1nnc(NCC2(c3ccccc3)CCC2)c(C#N)c1C,47.49
24,NC(=O)c1ccc(NC(=O)N2CCN(c3cccs3)CC2)c(F)c1,54.78
